Among the data in PubChem BioAssay are z-score values, retold here.

Molecules are shown by their SMILES.

A short description of the test: blood-stage malaria parasite viability loss – strain 3D7, DAPI fluorescence, 100 nL, primary screen (AID 1184).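 Note: parasites grown inside human red blood cells in medium with human serum.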 As to conditions: P. falciparum 3D7 growth, 3 d, higher = more signal.
With `COC(=O)[C@@]1(Cc2ccc(F)cc2)[C@H]2c3cc(C(=O)N(C)C)n(Cc4ccc(O)c(OC)c4)c3C[C@H]2CN1C(=O)c1ccccc1`, the z-score was -1.76.

In the case of `CO[C@H]1O[C@H](CO)[C@@H](OC(=O)Nc2cccc(F)c2)[C@H](OC(=O)Nc2ccccc2-c2ccccc2)[C@H]1OC(=O)Nc1ccccc1-c1ccccc1`, the z-score was -1.7.

Regarding `C=C(CCCC)/C(=C/C[C@H](OC(C)=O)c1ccc(OCCO)cc1)c1cc(C(=O)OC)ccc1OC`, the z-score is -2.82.

The compound `COCCCNC(=O)[C@@]1(Sc2ccc(C)cc2)CC(=O)N(Cc2ccccc2Cl)[C@@H]1c1ccc(CO)cc1I` gave a z-score of 1.22.

The compound `COc1cccc(/C=C(\C#N)C(=O)Nc2c(C)n(C)n(-c3ccccc3)c2=O)c1` gave a z-score of 0.393.

Turning to `CS(=O)(=O)CCOC(=O)C1=CC(CCCO)=CC(C2CC2)N(Cc2cccc(OC(F)(F)F)c2)C=C1C(=O)OCCS(C)(=O)=O` (centres undefined), the z-score is -2.11.

Consider `COc1ccc(C#Cc2ccc3c(c2)[C@]2(C(=O)N3)[C@H](C(=O)Nc3nc4ccccc4s3)[C@H]3C(=O)O[C@H](c4ccccc4)[C@H](c4ccccc4)N3[C@@H]2c2ccccc2OCCO)cc1`, for which the z-score was -2.21.

`C=C[C@@H](C)[C@@H](OC(=O)Nc1ccc(SC)cc1)c1ccc(OCCO)cc1`: the z-score was -0.553.

`CC(=O)N1CC(C(O)C2C=CC3C(=O)NC(=O)C3N2Nc2ccc(Cl)cc2Cl)c2ccccc21` (centres undefined): the z-score was -0.252.

For the compound `CC(C)C[C@@H]1NC(=O)[C@H]2C[C@@H](C(=O)NCCCCCN)[C@@H](c3cccc(OCCO)c3)N2C1=O`, the z-score came out at 0.304.

Take `C=C(/C(=C/C[C@@H](OC(C)=O)c1ccc(CO)o1)c1cc(C(=O)OC)ccc1OC)C(C)C`: the z-score is -0.485.

With `O=C1OCC=C[C@H]2OC34C=CCN(c5ccc6ccccc6c5)C(=O)[C@H]3N(CCCCCO)C(=O)[C@@H]4[C@@H]12` (some centres undefined), the z-score was -0.471.

In the case of `COC(=O)[C@@]1(Cc2ccccc2)[C@H]2c3cc(C(=O)N4CCCC4)n(CCSCCO)c3C[C@H]2CN1C(=O)c1ccccc1`, the z-score is -1.7.

The compound `NC(=O)[C@@H]1[C@H]2C(=O)O[C@H](c3ccccc3)[C@H](c3ccccc3)N2[C@H](c2ccc(OCCO)cc2)[C@@]12C(=O)Nc1ccc(C#CCCO)cc12` had a z-score of 0.195.

As to `[N-]=[N+]=Nc1ccccc1C[C@]1(C(=O)NCc2ccccc2)COC(c2ccc(OCCCO)cc2)=N1`, the z-score is -2.38.

Regarding `CN1C(=O)[C@@]2(Cc3ccccc3)N=C(c3ccc(OCCCO)cc3)O[C@H]2c2ccccc21`, the z-score was -2.26.

Consider `CCOC(=O)C[C@H]1[C@H](OC(=O)c2ccccc2-c2ccccc2)[C@@H](NC(=O)c2ccc3ccccc3n2)c2cc(OCCCO)ccc2N1C(=O)c1ccccc1`, for which the z-score was -1.66.

The compound `Nc1cc(Br)ccc1C(=O)O` came in with a z-score of 1.1.

With `C=C(COC)C(=O)CC[C@@H](OC(=O)c1cccnc1)c1ccccc1OCCO`, the z-score was -3.07.

In the case of `CCOC(=O)C1=C[C@@H](c2ccccc2)N(S(=O)(=O)c2ccc(C)cc2)[C@H]1c1ccccc1`, the z-score is -0.346.

As to `CC(C)c1ccc(NN2C(C(O)Cc3ccccc3)C=CC3C(=O)N(c4ccccc4)C(=O)C32)cc1` (centres undefined), the z-score is -0.0057.

For the compound `C=CCC(OC(C)=O)[C@@H]1[C@@H](N(Cc2ccc(-c3cccc(C(F)(F)F)c3)o2)C(=O)Cc2ccc(OC)cc2)c2cc(OCCCO)ccc2N1C(=O)Cc1ccc2ccccc2c1` (some centres undefined), the z-score is -2.17.

The compound `COCCOC(=O)N1C(=O)[C@@]2(c3cc(C#CCNC(N)=O)ccc31)[C@H](c1ccc(O)cc1)N1[C@H](c3ccccc3)[C@H](c3ccccc3)OC(=O)[C@H]1[C@@H]2C(N)=O` displayed a z-score of 0.228.

On to `C=CC1c2cc(O)c(OC)cc2CCN1Cc1ccc([N+](=O)[O-])o1` (centres undefined), for which the z-score was -0.83.

For `CC(=O)n1cc(C(O)C2C=CC3C(=O)N(c4ccccc4)C(=O)C3N2Nc2ccc(C(C)C)cc2)c2ccccc21` (centres undefined), the z-score is -0.15.

Turning to `CO[C@H]1O[C@H](CO)[C@@H](OC(=O)c2ccc(Br)cc2)[C@@H]2OC(=O)[C@H](Cc3ccccc3)C/C=C/C[C@@H](Cc3ccccc3)C(=O)O[C@@H]12`, the z-score is -0.949.

In the case of `CN(C)CCCC[C@@H]1NC(=O)[C@@H]2C[C@H](C(=O)O)[C@H](c3cccc(OCCO)c3)N2C1=O`, the z-score is -0.286.

The compound `CCCCCCCCCCC(O)C1C=CC2C(=O)N(c3ccccc3)C(=O)C2N1Nc1ccccc1F` (centres undefined) gave a z-score of 0.157.

Consider `C=CCOC(=O)[C@H]1[C@@H]2C(=O)O[C@@H](c3ccccc3)[C@@H](c3ccccc3)N2[C@@H](c2ccc(OCCOC(=O)[C@H]3C[C@H]4C(=O)N[C@@H](CCCCNC(C)=O)C(=O)N4[C@H]3c3cccc(OCCO)c3)cc2)[C@]12C(=O)Nc1ccc(I)cc12`, for which the z-score was -1.61.
